# Measured values as given in PubChem BioAssay AID651871 (Sanford-Burnham Center for Chemical Genomics, 2012).
# Where “and” joins values, the source holds several entries; their conditions need not be identical. Equal entries are not always repeated.
# Tested on: HL-1
# Experiment: cardiomyocyte survival under oxidative or metabolic stress – cell-based, panel, H9c2 and HL-1, ATP luminescence, set 2, SAR follow-up (AID 651871);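 note: cells exposed to stressor for 2 h before ATP readout; reference of the scale not given here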
# Conditions: H9c2/HL-1 cardiomyocytes, 2-deoxyglucose stress, with 2-deoxyglucose, run 5, at 79 µM (top of the series)
row,SMILES,activity (protection/inhibition)
1,CCOC(=O)c1cccc(NC(=O)CNC(=O)c2cc(-c3cc(OC)c(OC)c(OC)c3)nc3ccccc23)c1,51.1%
2,COc1ccc2nc(-c3cc(OC)c(OC)c(OC)c3)cc(C(=O)NCC(=O)Nc3ccc(C(C)=O)cc3)c2c1,55.8%
3,COc1ccc2c(c1OC)C(=O)N1c3ccccc3C(=O)N(Cc3cccc(Cl)c3Cl)C21 (stereo not drawn),43.8% and -9.92%
